Data as given in PubChem BioAssay (NCI).
This is part of a sample that, as a whole, favours compounds with a hit. Of some 83,000 tested, about 20% had one in any assay.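 Cells were grown in 96-well plates and exposed to the test compound at a single concentration for 48 hours; results are reported as percent growth, with values below 10 considered active.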 Values without a mark were called inactive. Calls of active or inactive are those of the source.

Tests used:
Assay in all cases: NCI-60 one-dose screen, 48 h (100 = growth as untreated, 0 = no growth, -100 = all killed)
Settings in all cases: 10 µM unless noted
[1] = tested on: T-47D breast
[2] = tested on: BT-549 breast
[3] = tested on: MDA-MB-435 melanoma
[4] = tested on: SW-620 colon
[5] = tested on: MCF7 breast
[6] = tested on: HCT-116 colon
[7] = tested on: HCC-2998 colon
[8] = tested on: KM12 colon

Row | Structure (SMILES) | growth [1] | growth [2] | growth [3] | growth [4] | growth [5] | growth [6] | growth [7] | growth [8]
1 | COc1cc(/C=C2\C(=O)N(CC(O)COc3cc(O)c4c(=O)cc(-c5ccccc5)oc4c3)c3ccccc32)cc(OC)c1O (stereo not given) | 58.2% | 96.7% | 54.7% | 89.9% | 32.8% | 78.4% | 99.7% | 82%
2 | O=C(/C=C/c1ccc2ccccc2c1)Nc1ncc(Cc2ccccc2)s1 | 25.7% | 72.5% | 66.1% | 42.6% | 50.3% | 21% | 92% | 64.4%
3 | Nc1nc2c(c(=O)[nH]1)C(c1ccc3c(c1)OCO3)C=C(C(=O)O)N2 (stereo not given) | 106% | 91.9% | 97.7% | 106% | 92.7% | 99.4% | 104% | 110%
4 | COC(=O)C(Cc1ccccc1)n1cc(COc2nc(Cl)nc(Nc3ccc(Cl)cc3)n2)nn1 (stereo not given) | 78.9% | 99.6% | 105% | 99.8% | 78.1% | 100% | 101% | 96.5%
5 | C=C(C)[C@@H]1CC[C@]2(C(=O)O)CC[C@]3(C)[C@H](CC[C@@H]4[C@@]5(C)C/C(=C/c6ccc(OC)cc6)C(=O)C(C)(C)[C@@H]5CC[C@]43C)[C@@H]12 | 13.3% | 26.2% | 30.3% | 21.9% | 5.66% (active) | 5.84% (active) | 21.7% | 21.3%
6 | Nc1c2c(nc3ccc(Cl)cc13)CC(c1ccccc1)CC2=O (stereo not given) | 54.1% | 39.8% | -39.7% (active) | 24.8% | 19% | 20.3% | 67.3% | 26.4%
7 | CC(C)(C)c1nc(-c2ccc(O)c(O)c2)cs1 | 61.6% | 63.3% | 36.6% | 28.6% | 83% | 48.8% | 86.1% | 76.7%
8 | COc1ccc(C2(Cl)c3ccccc3N(c3ccccc3)c3ccccc32)cc1 | 5.67% (active) | 11.3% | -60.9% (active) | 0.491% (active) | -6.13% (active) | -37.7% (active) | -15.6% (active) | 6.64% (active)
9 | CC(=O)Oc1ccccc1C(=O)/C=C/c1cccc([N+](=O)[O-])c1 | 74.2% | 104% | 55.7% | 43% | 39.9% | 10.8% | 101% | 34.7%
10 | c1cnc2[nH]cc(-c3csc(-c4cn(CCCN5CCCCC5)c5ccccc45)n3)c2c1 | 63.1% | 90.9% | 1.72% (active) | -47.4% (active) | 22.2% | 60.6% | 87.6% | 63.3%
11 | Cc1cccc(C)c1NCc1nc(-c2ccccc2)n[nH]1 | 87.8% | 94.8% | 101% | 109% | 88.2% | 98.7% | 101% | 103%
12 | CCN(CC)C(=O)CCCCCn1c2ccccc2c2c3c(c4c5ccccc5[nH]c4c21)C(=O)N(O)C3=O | 28.2% | 56.8% | 25.3% | 70.1% | 18.5% | 37.8% | 44% | 30.8%
13 | CN(C)c1cccc2[nH]c(-c3[nH]ncc3Nc3ccnc(N)n3)nc12 | -18.3% (active) | -31.5% (active) | -90% (active) | -5.42% (active) | -46.1% (active) | -40.8% (active) | -41.9% (active) | -31.8% (active)
14 | Cc1ccc(-c2nc([P+](c3ccccc3)(c3ccccc3)c3ccccc3)c(N3CCOCC3)o2)cc1 | -20.4% (active) | -13% (active) | -6.62% (active) | 9.9% (active) | 2.74% (active) | 1.88% (active) | 14.1% | -22.4% (active)
15 | N#CC1=C(N)Oc2ccc3ccccc3c2C1c1ccccc1Cl (stereo not given) | 38% | 31.7% | -8.55% (active) | 30.6% | 18.1% | 18.3% | 76% | 36%
16 | CCOC(=O)C1OC1(c1ccccc1)c1ccccc1 (stereo not given) | 110% | 110% | 104% | 105% | 105% | 107% | 117% | 94.3%
17 | Cn1c(=O)c2c(nc(Br)n2CC(=O)Nc2ccc(F)cc2)n(C)c1=O | 87.2% | 101% | 112% | 105% | 99.2% | 84.5% | 114% | 101%
18 | CC1(C)CC[C@]2(C(=O)NCCNCCN)CC[C@]3(C)C(=CC[C@@H]4[C@@]5(C)CCC(=O)C(C)(C)[C@@H]5CC[C@]43C)[C@@H]2C1 | -71.1% (active) | 83.5% | 61% | -78.4% (active) | -23.8% (active) | -54% (active) | 24.5% | 9.99% (active)
19 | Fc1cccc(-c2[nH]nc3nc(Nc4cccnc4)sc23)c1 | 50.8% | 60.6% | -8.7% (active) | 41.6% | 29.3% | 35% | 70.2% | 22.8%
20 | Nc1c(C(=O)Nc2cccc3ccccc23)sc2nc3c(cc12)CCCC3 | 55.7% | 64.6% | -63.1% (active) | 31% | 20.6% | 20.7% | 26.7% | 26.7%
21 | C[C@@H]1CCCCCCCCC[C@H](O)C(=O)C[C@@H](SC[C@@H](O)C(=O)O)C(=O)O1 | 75.8% | 91.8% | 103% | 103% | 33.9% | 54.5% | 109% | 95.8%
22 | COc1ccc(C(=O)/C=C/c2cc(-c3cc(OC)c(OC)c(OC)c3)n[nH]2)cc1OC | -2.5% (active) | -51.6% (active) | -71.6% (active) | -64% (active) | -39.6% (active) | -88.7% (active) | -77.2% (active) | -86.7% (active)
23 | C=C1C(=O)O[C@H]2[C@H]1CC/C(COC(=O)NCCc1c[nH]c3ccccc13)=C\CC[C@@]1(C)O[C@@H]21 | -36.9% (active) | -12.9% (active) | 42% | -33.2% (active) | 6.64% (active) | -89.1% (active) | 94.7% | 89.6%
24 | C[C@@H](C(=O)O)c1ccc2c3cc(Cl)ccc3n(Cc3cc(=O)oc4ccc(Cl)cc34)c2c1 | 86.8% | 86.7% | 104% | 107% | 90.7% | 87.8% | 101% | 99%
25 | C=C(C)[C@@H]1CC[C@]2(C=O)CC[C@]3(C)[C@H](CC[C@@H]4[C@@]5(C)C/C(=C/c6cccnc6)C(=O)C(C)(C)[C@@H]5CC[C@]43C)[C@@H]12 | 31.9% | 75.6% | 95.3% | 76.2% | 40.5% | 43.8% | 99% | 78.3%
26 | COc1cc2c(cc1-c1c(C)noc1C)ncc1nc(C3CC3)n([C@H](C)COC(F)F)c12 | 32.7% | 71.6% | 44.3% | 62.7% | 21.7% | 37% | 57.3% | 51.5%
27 | C=C(C)[C@@H]1CC[C@]2(C)[C@H](CC=C3[C@@H]4CC(C)(C)CC[C@]4(C=O)CC[C@]32C)[C@@]1(C)CCCN | 79.1% | 87.3% | 95.1% | 29.5% | 39% | 22.9% | 40.1% | 77.3%
28 | Cc1cc2nc3c4cc(N)ccc4n(CCN(C)C)c3nc2cc1C | 16.1% | 45% | 14.6% | 7.31% (active) | -19.6% (active) | 5.51% (active) | 17% | 17.4%
29 | COc1cc(-c2cc3ncccc3c3nc(OCCN(C)C)c4cccnc4c23)cc(OC)c1OC | 37% | 41.6% | 18.1% | 17.4% | 3.86% (active) | -21.8% (active) | 17.1% | 18.7%
30 | C/C(=C(/c1ccccc1)c1ccc(N2C(=O)c3cccc4c(NCc5ccccc5)ccc(c34)C2=O)cc1)c1ccccc1 | 76% | 100% | 102% | 95.2% | 89.9% | 87.1% | 109% | 91.5%
